# In the library only some 22% were active in any assay of this set; here they are far more common.
# Measles CPE – protection of cells from measles virus | Measles virus-infected cells, CPE protection, absorbance | protection (pct of control), % at 4 µM | hit rate 1.5% among 140,000; in the data active = protection mostly above about 24%, no sharp cut-off; inactive = mostly below about 26%
# CYP2C19 activ – cytochrome P450 2C19 (human) activation; recombinant CYP2C19, luciferin-H EGE luminescence; active compounds read high; 0 = fully inhibited enzyme, 1 = untreated enzyme; AID 1025; activation factor at 5 µM; 96,000 tested, under 10 active; P33261;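 active = activation factor of at least 2 at 5 µM in the primary screen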;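 also: 0 = wells with 2.5 mM tranylcypromine and 1 = vehicle-only wells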
# Target sequence (P33261 whole entry, looked up): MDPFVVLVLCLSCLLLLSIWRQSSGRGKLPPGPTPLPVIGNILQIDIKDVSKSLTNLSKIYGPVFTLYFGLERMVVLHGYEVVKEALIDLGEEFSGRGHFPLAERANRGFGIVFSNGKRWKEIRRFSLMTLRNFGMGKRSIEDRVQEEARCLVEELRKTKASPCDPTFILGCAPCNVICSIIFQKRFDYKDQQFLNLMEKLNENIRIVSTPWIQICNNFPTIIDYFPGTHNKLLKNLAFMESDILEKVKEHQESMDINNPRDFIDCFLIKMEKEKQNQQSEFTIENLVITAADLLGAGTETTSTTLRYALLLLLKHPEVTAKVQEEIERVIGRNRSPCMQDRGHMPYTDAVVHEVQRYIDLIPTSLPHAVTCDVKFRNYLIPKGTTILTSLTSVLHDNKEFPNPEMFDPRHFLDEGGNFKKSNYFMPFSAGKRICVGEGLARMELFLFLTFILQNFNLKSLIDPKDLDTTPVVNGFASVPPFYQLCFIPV
# CYP2C19 inh – blocks human cytochrome P450 2C19. P33261. CYP2C19 Supersomes, luciferin-H EGE luminescence, 30 min. inhibition, % at 5 µM. hit rate 21% among 96,000. AID 778;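 active = CYP2C19 inhibition above a set limit at 5 µM in the primary screen, cut at about 50% in these data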;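 also: plate controls were negative control wells for no effect and 2.5 mM tranylcypromine positive control for full effect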
# CYP2C9 inhib – inhibitors of human CYP2C9. P11712. hit rate 20% among 96,000. CYP2C9 Supersomes, luciferin-H conversion, luminescence. inhibition, % at 5 µM;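 active = blocking of liver enzyme CYP2C9 beyond about 50% at 5 µM, limit read from the data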
# CYP2C9 activ – CYP2C9 (human) activation; activation factor at 5 µM; AID 1024; hit rate 1.4% among 96,000; recombinant CYP2C9, luciferin-H conversion, luminescence; active compounds read high; factor 1 = untreated enzyme, 0 = blocked; P11712;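 active = activation factor of 2 or more for CYP2C9 at a 5 µM dose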;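 also: 0 = sulfaphenazole-blocked wells and 1 = vehicle-only wells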
# An asterisk follows results filed as active; / = not tested or not shown.
SMILES,Measles CPE,CYP2C19 activ,CYP2C19 inh,CYP2C9 inhib,CYP2C9 activ
Cc1cc2oc(=O)cc(CN3CCOCC3)c2cc1C,6,0.5,47,-20,1.2
O=C1C2CC=CCC2C(=O)N1c1n[nH]c(-c2ccccc2)n1 (configuration not stated),19,0.2,80*,92*,0.1
COc1ccc(C(=O)CC(Nc2ccc([N+](=O)[O-])cc2)c2ccc(OC)cc2)cc1 (configuration not stated),11,0.6,43,68*,0.3
CCCN(CCC)S(=O)(=O)c1ccc(C(=O)NCc2ccc3c(c2)OCO3)cc1,15,1,-1,-8,1.1
Cc1ccccc1OCCCC(=O)Nc1ccc2c(c1)OCO2,3,0.4,63*,39,0.6
COc1ccc(CN2CCc3ccccc3C2)c(OC)c1OC,4,0.4,61*,3,1
OC(COc1ccc2c(c1)CCC2)CN1CCN(c2ccccc2F)CC1 (configuration not stated),17,0.5,51*,-2,1
COc1ccc(NC(=O)CN2CCN(c3ccccc3Cl)CC2)cc1,7,/,/,/,/
CCN(C(=O)CN1CCN(S(=O)(=O)c2cc(Cl)ccc2Cl)CC1)c1c(N)n(Cc2ccccc2)c(=O)[nH]c1=O,30*,/,/,/,/
O=C(c1sc2cc(F)ccc2c1Cl)N1CCN(c2ccccc2)CC1,5,/,/,/,/
CCN(CC)S(=O)(=O)c1ccc(S(=O)(=O)Nc2ccc3c(c2)oc2ccccc23)cc1,3,0.3,70*,100*,0
COC(=O)c1ccc(NC(CC(C)C)C(=O)OC)c([N+](=O)[O-])c1 (configuration not stated),5,/,/,/,/
Cc1c(CN(C)C(=O)c2sc3cc(Cl)ccc3c2Cl)cnn1C,8,0.1,93*,-34,1.3
Cc1ccc2cc(C(c3nnnn3C(C)(C)C)N3CCCCCC3)c(=O)[nH]c2c1 (configuration not stated),7,0.7,32,65*,0.3
Cc1ccc(S(=O)(=O)NCCC(=O)NCc2ccc3c(c2)OCO3)cc1C,16,0.6,38,-111,2.1*
COc1ccc(Cl)cc1NC(=O)CN(c1ccccc1)S(=O)(=O)N(C)C,17,0.2,81*,-35,1.4
CCCNS(=O)(=O)c1ccc(CCC(=O)Nc2cc(Cl)ccc2Oc2ccccc2)cc1,2,/,/,/,/
CCOc1cc(NC(=O)c2ccccc2C)c(OCC)cc1NC(=O)C1=Cc2ccccc2OC1,6,0.9,14,12,0.9
COc1ccc(CNC(=O)[C@H](C)NC(=O)C2CCN(S(=O)(=O)c3ccc(C)cc3)CC2)cc1,6,0.9,7,27,0.7
CCOC(=O)c1cnc(SC)nc1Oc1cccc(NS(=O)(=O)c2ccc(C)cc2)c1,13,0.8,18,81*,0.2
COc1cc(NC(=S)N2CCCC(CO)C2)c(OC)cc1Cl (configuration not stated),5,/,/,/,/
CCCCn1nnnc1SCC(=O)N1CCOCC1,3,0.6,38,-14,1.1
COc1ccccc1N1CCN(C(=O)c2cc(-c3ccco3)on2)CC1,7,0.1,92*,76*,0.2
COc1cc(C(=O)NCc2ccc3c(c2)OCO3)ccc1OCc1c(C)noc1C,41,1,5,38,0.6
CC(C)Cc1nc(N2CCN(C(=O)Cc3ccccc3)CC2)c(C#N)c2c1COC(C)(C)C2,/,0.7,27,46,0.5
SMILES,Measles CPE,CYP2C19 activ,CYP2C19 inh,CYP2C9 inhib,CYP2C9 activ
Cc1cc(C(=O)N/N=C/c2ccccc2Br)no1,11,1.1,-12,-27,1.3
CN1C(=O)N2CN(C3CCCCC3)CN3C(=O)N(C)C1C23 (configuration not stated),1,1,-5,-16,1.2
CCCc1nnc(NC(=O)Cn2cnc3ccccc3c2=O)s1,3,1,-1,6,0.9
Cc1cccc(OCC(=O)Nc2ccccc2-c2ccccc2)c1,11,/,/,/,/
CN(C)/C=C(/C(=O)c1ccc(Cl)cc1Cl)S(=O)(=O)c1ccccc1,6,0.9,14,63*,0.4
O/N=C/c1ccc(-c2cc(Cl)ccc2Cl)o1,43*,/,/,/,/
O=C(Cn1cc(C(=O)c2cccs2)c2ccccc21)NC1CCCCC1,34,0.5,55*,72*,0.3
Cc1cc(C)c2[nH]c(=O)c(CN(Cc3cccs3)C(=S)NCC3CCCO3)cc2c1 (configuration not stated),6,/,/,/,/
COc1cc(NC(=O)CN(C)S(=O)(=O)c2ccc3c(c2)CCC(=O)N3)cc(OC)c1,1,0.7,28,62*,0.4
Cn1ccc(C(=O)Nc2ccc(Br)cc2Br)n1,27,/,/,/,/
COc1ccc2c(c1OC)C(=O)N(c1cccc(C)c1)C2=O,6,0.8,20,-211,3.1*
CC(=O)Nc1ccc(Cl)cc1C1COC(=O)C1=N (configuration not stated),25,/,/,/,/
FC(F)(F)c1cccnc1N1CCN(c2ncnc3nc[nH]c23)CC1,3,0.2,83*,38,0.6
COc1ccc(NC(=O)c2ccccc2O)c(OC)c1,23,0.4,60*,53*,0.5
Cc1cc(OCC(=O)Nc2ccncc2)c(C)cc1Br,3,0,100*,100*,0
COc1ccc(CN2CC(C(=O)NCCc3ccc(C)cc3)CC2=O)cc1 (configuration not stated),5,0.6,39,32,0.7
COc1cc(NC(=S)NC(=O)c2ccccc2F)ccc1NC(=O)c1ccco1,8,/,/,/,/
Cc1cccc(NC(=O)C(C)Oc2ccccc2C)n1 (configuration not stated),4,0.1,85*,61*,0.4
O=C(CSCc1ccc(Cl)cc1)N1CCOCC1,11,/,/,/,/
CCN(CC)C(=O)c1cnn(-c2ccccc2)c1NC(=O)c1cccs1,15,/,/,/,/
COc1ccc(S(=O)(=O)NCc2cccs2)cc1,1,0.1,95*,-16,1.2
COCCCNC(=O)CSc1nc2ccccc2c(=O)n1CCCC(=O)NCC1CCCO1 (configuration not stated),4,0.8,20,46,0.5
Cc1ccc(C(=O)Nc2nc(=O)n(C(=O)c3ccccc3C)s2)cc1,5,0.7,31,82*,0.2
COC(=O)c1ccc(N(C(=O)c2ccco2)C(C(=O)NC2CCCC2)c2ccco2)cc1 (configuration not stated),6,/,/,/,/
Cc1cc(Cl)ccc1OCC(=O)Nn1c(C)ccc1C,13,0.1,94*,41,0.6
SMILES,Measles CPE,CYP2C19 activ,CYP2C19 inh,CYP2C9 inhib,CYP2C9 activ
COc1ccc(S(=O)(=O)N2CC3CCCN3c3cc(C(F)(F)F)ccc32)cc1 (configuration not stated),7,0.1,92*,-30,1.3
Cc1ccc(N(CC(=O)NCc2ccc(F)cc2)S(=O)(=O)c2cccs2)cc1,12,0,99*,63*,0.4
Cc1ccc(C2CCN(C(=O)Nc3ccccc3)C2)cc1 (configuration not stated),10,0.4,60*,30,0.7
O=C(NC1CC1)c1cc(Cl)ccc1[N+](=O)[O-],2,1,1,-4,1
O=C(NCCc1ccccc1)C(=O)NCC1CCCO1 (configuration not stated),5,0.9,12,6,0.9
CCOC(=O)c1cc2sc(C)cc2n1CC(=O)N1CCN(C(=O)c2ccco2)CC1,1,0.8,17,20,0.8

# Screening results: PubChem, several laboratories
